Experimental data as given in PubChem BioAssay (NCATS).
Values joined by “and” are separate entries in the source; they are usually repeats but may differ in a detail not shown here. Equal values may be shown once. Unmarked numbers belong to inactive results. Results filed as inconclusive are left out. Active and inactive are the calls of the source. Unless noted, calls come from the whole dose curve; as a rule, active = well fitted inhibition curve with a large enough effect; inconclusive = small, poorly fitted or top-dose-only effect; inactive = flat fitted curve, though single readings scatter.

Columns and labels:
[1] = Drug repurposing screens with cells derived from glioblastoma tumor samples (AID 1345199); conditions: GBM patient neurospheres viability, ATP luminescence, 48 h; note: nearly all actives have a fitted effect of over 40% in size; note: potency is the fitted concentration of half-maximal effect; for activity, negative = cell killing: % is set by controls: 0 for no effect and ±100 for the full control effect
Procedure, shortened: (§1)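 Primary testing used CD133+ neurospheres from four GBM patients, seven concentrations, 48 h exposure and ATP-based viability; confirmation added three slower-growing patient lines.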

astro = control astrocytes; test: as above; conditions: viability, ATP luminescence, 48 h; series mostly up to 45.9 µM
Procedure, shortened: as §1

[2] = biological target: Nuclear receptor subfamily 1 group I member 2 (Rattus norvegicus) (UniProt Q9R1A7); test: qHTS assay for small molecule activators of the rat pregnane X receptor (rPXR) signaling pathway (AID 651751; call rule not given here; note: 0% is about no effect); conditions: rPXR reporter cells, luciferase (One-Glo), 24 h
Chain of Nuclear receptor subfamily 1 group I member 2 (Rattus norvegicus) (Q9R1A7 whole entry, looked up): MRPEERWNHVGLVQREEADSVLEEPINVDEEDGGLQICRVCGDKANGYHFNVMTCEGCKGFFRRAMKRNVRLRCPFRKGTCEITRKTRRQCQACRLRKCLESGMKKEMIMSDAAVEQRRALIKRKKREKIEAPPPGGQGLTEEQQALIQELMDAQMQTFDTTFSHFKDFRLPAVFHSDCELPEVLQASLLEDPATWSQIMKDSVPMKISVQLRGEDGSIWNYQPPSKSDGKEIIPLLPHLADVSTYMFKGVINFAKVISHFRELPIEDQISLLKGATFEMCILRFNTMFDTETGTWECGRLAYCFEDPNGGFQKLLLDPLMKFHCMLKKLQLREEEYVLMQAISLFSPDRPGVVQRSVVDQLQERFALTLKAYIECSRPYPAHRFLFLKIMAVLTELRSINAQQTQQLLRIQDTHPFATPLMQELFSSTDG

[3] = qHTS assay for small molecule activators of the human pregnane X receptor (PXR) signaling pathway (AID 720659; call rule not given here; note: 0% is about no effect); conditions: DPX-2 HepG2 CYP3A4-luciferase, 24 h; series mostly up to 92.3 µM
[4] = at 45.9 µM (top of the series), tumour line B
[5] = at 45.9 µM (top of the series), tumour line D
[6] = at 46.1 µM (top of the series), tumour line C
[7] = at 46 µM (top of the series), tumour line A

Compound	activity, negative = cell killing [1, 4]	activity, negative = cell killing [1, 5]	activity, negative = cell killing [1, 6]	Potency ([1]; tumour line A)	Potency (astro)	activity, negative = cell killing [1, 7]	max response [2]	outcome [3]
COc1ccc(C(=O)Nc2ccccc2CCC2CCCCN2C)cc1 (configuration not stated)	-11.1%	-17.7%	-23.4%	10 µM (active)	inactive			
Cn1nnnc1SCC1=C(C(=O)O)N2C(=O)[C@@H](NC(=O)[C@H](OC=O)c3ccccc3)[C@H]2SC1	-10.5%	-17.5%	-8.9%		inactive	-11.9%		
O=C(O)CC(O)(CC(=O)O)C(=O)O	-4.79%	-16.4%	8.12%			-28.2%	-3.16% and 0.294% and 0.384%	inactive
COc1ccc(CNCC(O)COc2ccc3[nH]c(=O)ccc3c2)cc1OC (configuration not stated)	-3.95%	-26.6%	15.6%		inactive			
O=C(OCCO)c1ccccc1O	-4.1%	8.11%	-4.97%		inactive	-21.4%		
c1cnc2cc3c(cc2n1)[C@@H]1CNC[C@H]3C1	5.48%	-17.8%	-0.703%		inactive			
CCC(=O)OCC(=O)[C@@]1(OC(=O)CC)[C@@H](C)C[C@H]2[C@@H]3CCC4=CC(=O)C=C[C@]4(C)[C@@]3(Cl)[C@@H](O)C[C@@]21C	-9.44%		-19%	10 µM (active)	inactive			
CCC(C)(C)OC(=O)N[C@@H](Cc1c[nH]c2ccccc12)C(=O)N[C@@H](CCSC)C(=O)N[C@@H](CC(=O)O)C(=O)N[C@@H](Cc1ccccc1)C(N)=O	-2.77%	-10.3%	-14.8%		inactive			
